From PubChem BioAssay (EPA / NIEHS)
Active and inactive are the calls of the source. How the source made its calls: active means hit-call score of the fitted dose curve at least 0.9, where 1 is the maximum; inactive means score below 0.9.

Assays:
[1] = read-out: Transforming growth factor beta 1 (TGFb1), TGFB1 (gene 7040); test: BSK_KF3CT_TGFb1: BioMAP Diversity Plus: KF3CT Assay for Transforming growth factor beta 1 (TGFb1) Biomarker Activity (AID 2283072); conditions: primary human keratinocytes with fibroblasts; actives raise or lower the signal
How it was run: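 Human keratinocyte plus foreskin fibroblast primary co-culture, dosed with chemical for 24 h. TGF-b1 quantified by ELISA. Activity fitted bidirectionally against DMSO negative control as baseline.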

[2] = read-out: C-C motif chemokine 2 (Homo sapiens) (UniProt P13500); test: BSK_KF3CT_MCP1: BioMAP Diversity Plus: KF3CT Assay for Monocyte Chemoattractant Protein 1 (MCP1/CCL2) Biomarker Activity (AID 2283073); conditions: primary human keratinocytes with fibroblasts; actives raise or lower the signal
How it was run: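 ELISA read-out of MCP-1, 24 h post-dose, in primary human skin keratinocytes co-cultured with fibroblasts. Parallel SRB staining monitors cytotoxicity; changes fitted both directions relative to DMSO.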

[3] = read-out: Matrix Metallopeptidase 9 (MMP9), MMP9 (gene 4318); test: BSK_KF3CT_MMP9: BioMAP Diversity Plus: KF3CT Assay for Matrix Metallopeptidase 9 (MMP9) Biomarker Activity (AID 2283074); conditions: primary human keratinocytes with fibroblasts; actives raise or lower the signal
How it was run: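 Human keratinocyte and foreskin fibroblast co-culture exposed to chemicals for 24 h; MMP9 biomarker measured by ELISA, bidirectional fitting relative to DMSO; cytotoxicity tracked by SRB total protein staining in parallel cultures.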

[4] = read-out: urokinase plasminogen activator (uPA), PLAU (gene 5328); test: BSK_KF3CT_uPA: BioMAP Diversity Plus: KF3CT Assay for urokinase plasminogen activator (uPA) Biomarker Activity (AID 2283075); conditions: primary human keratinocytes with fibroblasts; actives raise or lower the signal
How it was run: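 Primary human keratinocyte/foreskin fibroblast co-culture exposed to chemical; uPA measured by ELISA at 24 h. Bidirectional fit versus DMSO, with parallel SRB total-protein staining for cytotoxicity.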

CD40, CD40 (gene 958) [5] = test: BSK_LPS_CD40: BioMAP Diversity Plus: LPS Assay for CD40 Biomarker Activity (AID 2283076); conditions: primary human HUVEC with PBMC; actives raise or lower the signal
How it was run: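 In the LPS system of human endothelial cells with peripheral blood mononuclear cells, CD40 levels were read by ELISA 24 h post-treatment. Signal changes in either direction were fitted against the DMSO baseline, with parallel SRB protein staining.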

[6] = read-out: E-selectin (Homo sapiens) (UniProt P16581); test: BSK_LPS_Eselectin: BioMAP Diversity Plus: LPS Assay for Eselectin Biomarker Activity (AID 2283077); conditions: primary human HUVEC with PBMC; actives raise or lower the signal
How it was run: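 E-selectin ELISA on LPS-stimulated endothelial cell/PBMC co-cultures, read 24 h post-treatment; gains and losses fitted against DMSO. Parallel SRB staining (0.1% SRB after 10% TCA fixation, 560 nm) flags overt cytotoxicity.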

[7] = read-out: Interleukin-8 (IL8), CXCL8 (gene 3576); test: BSK_LPS_IL8: BioMAP Diversity Plus: LPS Assay for Interleukin-8 (IL8) Biomarker Activity (AID 2283078); conditions: primary human HUVEC with PBMC; actives raise or lower the signal
How it was run: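 ELISA read-out of IL-8 after 24 h chemical treatment of LPS-activated endothelial/PBMC human primary co-cultures. Changes either up or down relative to DMSO; overt cytotoxicity checked by sulforhodamine B staining in parallel wells.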

[8] = BSK_LPS_SRB: Viability Assessment in the BioMAP Diversity Plus: LPS Assay (AID 2283079); conditions: primary human HUVEC with PBMC;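 further: total protein by sulforhodamine B absorbance as a cytotoxicity measure; measured one day after compound addition; fitted in both directions against DMSO so loss or gain of signal counts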
How it was run: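 SRB viability endpoint: cells fixed with 10% TCA, stained with 0.1% SRB, read at 560 nm, 24 h post-dose. HUVEC/PBMC co-culture; signal change in either direction scored relative to DMSO.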

[9] = read-out: Interleukin-1 alpha (IL1a), IL1A (gene 3552); test: BSK_LPS_IL1a: BioMAP Diversity Plus: LPS Assay for Interleukin-1 alpha (IL1a) Biomarker Activity (AID 2283080); conditions: primary human HUVEC with PBMC; actives raise or lower the signal
How it was run: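 Readout is IL-1a level by ELISA, 24 h post-dose, fitted as gain or loss relative to DMSO. System: LPS-activated human primary co-culture of vascular endothelium and peripheral blood mononuclear cells, with parallel SRB total-protein cytotoxicity.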

[10] = read-out: Monocyte Chemoattractant Protein-1 (MCP1), CCL2 (gene 6347); test: BSK_LPS_MCP1: BioMAP Diversity Plus: LPS Assay for Monocyte Chemoattractant Protein-1 (MCP1) Biomarker Activity (AID 2283081); conditions: primary human HUVEC with PBMC; actives raise or lower the signal
How it was run: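 Secreted MCP-1 read by ELISA at 24 h post-dosing in an LPS-activated co-culture of endothelial cells with peripheral blood mononuclear cells. Fits run in both directions, DMSO as baseline; parallel SRB staining tracks overt cytotoxicity.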

[11] = BSK_LPS_PGE2: BioMAP Diversity Plus: LPS Assay for Prostaglandin E2 (PGE2) Biomarker Activity (AID 2283082); conditions: primary human HUVEC with PBMC; actives raise or lower the signal;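 on AC50: secreted prostaglandin E2 measured by ELISA in LPS-stimulated co-culture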
How it was run: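 HUVEC plus PBMC co-culture stimulated with LPS; secreted PGE2 quantified by ELISA 24 h after chemical dosing. Activity fitted bidirectionally against DMSO as negative control and baseline; parallel SRB total-protein staining served as cytotoxicity check.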

[12] = read-out: Macrophage colony-stimulating factor (MCSF), CSF1 (gene 1435); test: BSK_LPS_MCSF: BioMAP Diversity Plus: LPS Assay for Macrophage colony-stimulating factor (MCSF) Biomarker Activity (AID 2283083); conditions: primary human HUVEC with PBMC; actives raise or lower the signal
How it was run: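 Bidirectional fitting against DMSO was applied to M-CSF levels read by ELISA at 24 h post-dose. The system pairs human umbilical vein endothelium with peripheral blood mononuclear cells; parallel SRB staining tracked cytotoxicity.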

[13] = read-out: Tissue Factor, F3 (gene 2152); test: BSK_LPS_TissueFactor: BioMAP Diversity Plus: LPS Assay for Tissue Factor Biomarker Activity (AID 2283084); conditions: primary human HUVEC with PBMC; actives raise or lower the signal
How it was run: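 Compound was added to an endothelial cell/PBMC co-culture, and after 24 h tissue factor (CD142) was read by ELISA. Gain or loss of signal was fitted against a DMSO baseline, and parallel SRB staining (560 nm) tracked overt cytotoxicity.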

[14] = read-out: Tumor necrosis factor (Homo sapiens) (UniProt P01375); test: BSK_LPS_TNFa: BioMAP Diversity Plus: LPS Assay for Tumour Necrosis Factor alpha (TNFa) Biomarker Activity (AID 2283085); conditions: primary human HUVEC with PBMC; actives raise or lower the signal
How it was run: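 Human umbilical vein endothelial cells co-cultured with PBMC were exposed to test chemical and TNFa measured by ELISA 24 h after dosing. Bidirectional curve fitting was done relative to DMSO as negative control and baseline.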

[15] = read-out: Vascular cell adhesion molecule 1 (VCAM1), VCAM1 (gene 7412); test: BSK_LPS_VCAM1: BioMAP Diversity Plus: LPS Assay for Vascular cell adhesion molecule 1 (VCAM1) Biomarker Activity (AID 2283086); conditions: primary human HUVEC with PBMC; actives raise or lower the signal
How it was run: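 Human umbilical vein endothelial cells co-cultured with peripheral blood mononuclear cells under LPS stimulation were exposed to test chemical for 24 h. VCAM-1 levels were then measured by ELISA, with bidirectional curve fitting relative to DMSO as negative control and baseline.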

CD40, CD40 (gene 958) [16] = test: BSK_SAg_CD40: BioMAP Diversity Plus: SAg Assay for CD40 Biomarker Activity (AID 2283088); conditions: primary human HUVEC with PBMC; actives raise or lower the signal
How it was run: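 CD40 is measured by fluorescence ELISA in an endothelial/PBMC primary human co-culture at 24 h post-dose. Fitting is bidirectional, DMSO baseline. Parallel SRB staining (560 nm) flags cytotoxicity.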

CD69, CD69 (gene 969) = test: BSK_SAg_CD69: BioMAP Diversity Plus: SAg Assay for CD69 Biomarker Activity (AID 2283089); conditions: primary human HUVEC with PBMC; actives raise or lower the signal
How it was run: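 Values derive from bidirectional fitting relative to DMSO vehicle. Cells: umbilical vein endothelium plus peripheral blood mononuclear cells, treated 24 h before fluorescent ELISA for CD69.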

[17] = read-out: Monocyte Chemoattractant Protein-1 (MCP1), CCL2 (gene 6347); test: BSK_SAg_MCP1: BioMAP Diversity Plus: SAg Assay for Monocyte Chemoattractant Protein-1 (MCP1) Biomarker Activity (AID 2283090); conditions: primary human HUVEC with PBMC; actives raise or lower the signal
How it was run: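 MCP-1 levels in the endothelial–PBMC SAg co-culture were quantified by ELISA at 24 h post-dosing; both increases and decreases versus DMSO scored. Cytotoxicity monitored by SRB total protein in parallel cultures.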

CD38, CD38 (gene 952) = test: BSK_SAg_CD38: BioMAP Diversity Plus: SAg Assay for CD38 Biomarker Activity (AID 2283087); conditions: primary human HUVEC with PBMC; actives raise or lower the signal
How it was run: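 Fluorescence ELISA of cell-surface CD38 served as the read-out, with either increase or decrease fitted against DMSO controls. Cells were a human umbilical vein endothelium plus PBMC co-culture under SEB/TSST-1 stimulation, measured 24 h after dosing.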

Sequence of Tumor necrosis factor (Homo sapiens) (P01375 whole entry, looked up): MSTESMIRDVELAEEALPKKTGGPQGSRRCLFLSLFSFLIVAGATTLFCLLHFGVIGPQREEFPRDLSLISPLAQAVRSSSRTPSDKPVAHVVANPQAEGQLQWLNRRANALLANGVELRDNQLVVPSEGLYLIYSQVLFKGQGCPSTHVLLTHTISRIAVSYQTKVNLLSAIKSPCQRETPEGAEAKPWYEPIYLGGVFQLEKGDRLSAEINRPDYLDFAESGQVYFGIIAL
Sequence of E-selectin (Homo sapiens) (P16581 whole entry, looked up): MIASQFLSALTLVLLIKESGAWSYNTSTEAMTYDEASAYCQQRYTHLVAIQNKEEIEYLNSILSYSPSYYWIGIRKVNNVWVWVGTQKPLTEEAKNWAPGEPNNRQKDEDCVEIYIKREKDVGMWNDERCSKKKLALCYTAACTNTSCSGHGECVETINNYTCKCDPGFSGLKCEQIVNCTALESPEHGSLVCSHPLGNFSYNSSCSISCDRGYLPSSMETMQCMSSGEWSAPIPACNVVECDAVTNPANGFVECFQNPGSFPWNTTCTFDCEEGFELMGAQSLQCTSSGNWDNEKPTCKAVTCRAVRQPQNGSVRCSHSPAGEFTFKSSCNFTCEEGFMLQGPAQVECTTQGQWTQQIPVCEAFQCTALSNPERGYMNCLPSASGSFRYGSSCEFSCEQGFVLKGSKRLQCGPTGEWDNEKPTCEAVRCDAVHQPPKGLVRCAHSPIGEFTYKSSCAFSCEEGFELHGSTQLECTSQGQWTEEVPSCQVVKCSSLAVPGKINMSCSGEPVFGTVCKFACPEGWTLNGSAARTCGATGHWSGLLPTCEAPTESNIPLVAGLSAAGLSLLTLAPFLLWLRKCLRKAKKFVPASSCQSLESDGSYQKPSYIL

In the case of O=c1ccc(=O)[nH][nH]1, the outcome [1] is reported as “inactive”, the outcome [2] is reported as “inactive” and the outcome [3] is reported as “inactive”. The outcome [4] was “inactive”, the outcome (CD40, CD40 (gene 958) [5]) was “inactive” and the outcome [6] was “inactive”. The outcome [7] was “inactive”, the outcome [8] was “inactive” and the outcome [9] was “inactive”. For the same compound, the outcome [10] was “inactive”, the outcome [11] was “inactive” and the outcome [12] was “inactive”. The outcome [13] was “inactive”, the outcome [14] was “inactive” and the outcome [15] was “inactive”. The outcome (CD40, CD40 (gene 958) [16]) was “inactive”, the outcome (CD69, CD69 (gene 969)) was “inactive” and the outcome [17] was “inactive”.

In the case of CCCSP(=O)(OCC)SCCC, the outcome [1] is reported as “inactive”, the outcome [2] is reported as “inactive” and the outcome [3] is reported as “inactive”. The outcome [4] was “inactive”, the outcome [6] was “inactive” and the outcome [7] was “inactive”. The outcome [8] was “inactive”, the outcome [9] was “inactive” and the outcome [10] was “inactive”. For the same compound, the outcome [11] was “inactive”, the outcome [12] was “inactive” and the outcome [13] was “inactive”. For the same compound, the outcome [14] was “inactive”, the outcome [15] was “inactive” and the outcome (CD40, CD40 (gene 958) [16]) was “inactive”. The outcome (CD69, CD69 (gene 969)) was “inactive” and the outcome [17] was “inactive”.

In the case of CNC(=O)ON=C(C)SC, the outcome [1] is reported as “inactive”, the outcome [2] is reported as “inactive” and the outcome [3] is reported as “inactive”. The outcome [4] was “inactive”, the outcome [6] was “inactive” and the outcome [7] was “inactive”. The outcome [8] was “inactive”, the outcome [9] was “inactive” and the outcome [10] was “inactive”. The AC50 [11] was 0.564 µM (active), the outcome [12] was “inactive” and the outcome [13] was “inactive”. The outcome [14] was “inactive”, the outcome [15] was “inactive” and the outcome (CD40, CD40 (gene 958) [16]) was “inactive”. For the same compound, the outcome (CD69, CD69 (gene 969)) was “inactive” and the outcome [17] was “inactive”.

For CCc1cnc(C2=NC(C)(C(C)C)C(=O)N2)c(C(=O)O)c1 (configuration not stated), the outcome [1] was “inactive”, the outcome [2] was “inactive” and the outcome [3] was “inactive”. The outcome [4] was “inactive”, the outcome (CD40, CD40 (gene 958) [5]) was “inactive” and the outcome [6] was “inactive”. For the same compound, the outcome [7] was “inactive”, the outcome [8] was “inactive” and the outcome [9] was “inactive”. For the same compound, the outcome [10] was “inactive”, the outcome [11] was “inactive” and the outcome [12] was “inactive”. For the same compound, the outcome [13] was “inactive”, the outcome [14] was “inactive” and the outcome [15] was “inactive”. The outcome (CD40, CD40 (gene 958) [16]) was “inactive”, the outcome (CD69, CD69 (gene 969)) was “inactive” and the outcome [17] was “inactive”.

With CC(Oc1cccc(Cl)c1)C(=O)O (configuration not stated) the outcome [1] was “inactive”, the outcome [2] was “inactive” and the outcome [3] was “inactive”. For the same compound, the outcome [4] was “inactive”, the outcome [6] was “inactive” and the outcome [7] was “inactive”. The outcome [8] was “inactive”, the outcome [9] was “inactive” and the outcome [10] was “inactive”. The outcome [11] was “inactive”, the outcome [12] was “inactive” and the outcome [13] was “inactive”. The outcome [14] was “inactive”, the outcome [15] was “inactive” and the outcome (CD38, CD38 (gene 952)) was “inactive”. For the same compound, the outcome (CD40, CD40 (gene 958) [16]) was “inactive” and the outcome [17] was “inactive”.
